PubChem BioAssay AID1777 (Sanford-Burnham Center for Chemical Genomics, 2009)
Hit rate of the full screen: of about 280,000 compounds, about 50 (0.02%) were called active. The entries come from a sample that favours actives as a whole. Results with a measured potency or affinity are listed apart. Values without a mark were called inactive. No stated cut-off is given here; in the data, active means activation above about 50% (passing the limit was not always enough); inactive means the rest.

biological target: Kappa-type opioid receptor (Homo sapiens) (UniProt P41145); assay: kappa opioid receptor activators – cell-based, luminescence, uHTS, primary screen (AID 1777); conditions: KOR beta-arrestin recruitment, at 10 µM, stronger effect = higher value
Sequence (P41145 whole entry, looked up): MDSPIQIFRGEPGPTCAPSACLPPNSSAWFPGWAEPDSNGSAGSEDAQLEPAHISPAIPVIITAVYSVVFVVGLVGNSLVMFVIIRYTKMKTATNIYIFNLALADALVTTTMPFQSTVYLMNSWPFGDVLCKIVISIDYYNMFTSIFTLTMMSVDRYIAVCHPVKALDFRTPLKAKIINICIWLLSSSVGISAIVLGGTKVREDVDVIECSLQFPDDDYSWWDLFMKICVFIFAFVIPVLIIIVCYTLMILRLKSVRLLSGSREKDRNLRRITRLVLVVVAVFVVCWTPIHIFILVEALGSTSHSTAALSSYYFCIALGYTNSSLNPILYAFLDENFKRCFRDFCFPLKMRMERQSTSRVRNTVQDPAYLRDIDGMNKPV

SMILES | activation
O=C(c1ccc(S(=O)(=O)N2CCCC2)cc1)N1CCC(CN2C(=O)c3cccc4cccc(c34)C2=O)CC1 | 0.7%
CC(Sc1nnc(COc2ccccc2)n1Cc1ccccc1)C(=O)O (stereo not given) | 1.6%
COc1cc(OC)cc(C(=O)NCC(=O)N2CCCCC2)c1 | -0.7%
Nc1ccc(C2(c3ccc(N)cc3)OC(=O)c3ccccc32)cc1 | -7.1%
COC(=O)C1=CN(CC2CCCO2)C=C(C(=O)OC)C1c1ccsc1 (stereo not given) | -4.3%
O=C(c1ccc2c3n(nc2c1)-c1ccccc1CO3)N1CCOCC1 | 0.7%
CC(=O)N1CCN(c2ccc(NC(=O)c3cc(Cl)ccc3Cl)cc2)CC1 | -3.7%
CC(N=C(NC#N)Nc1ccncc1)C(C)(C)C (stereo not given) | -0.9%
O=C1C2ON(c3ccccc3)C(c3cccnc3)C2C(=O)N1c1ccccc1 (stereo not given) | -3.9%
O=C(NC1CCCCC1)c1ccc(S(=O)(=O)N2CCOCC2)cc1 | 2%
CCN1CCc2c(sc(NC(=O)c3cc4ccccc4cc3OC)c2C(N)=O)C1 | 0.1%
CC(=O)N(Cc1ccco1)C1(C(=O)NC2CCCC2)CCCCC1 | -1%
Cc1ccc(C(C)NC(=O)c2cc(C)oc2C)cc1 (stereo not given) | 8.6%
Cn1c(=O)oc2cc(S(=O)(=O)N3CCN(c4ccc(F)cc4)CC3)ccc21 | -1.1%
NC1=NC(c2cn[nH]c2-c2ccc(F)cc2)n2c(nc3ccccc32)N1 (stereo not given) | 0.5%
CCc1ccccc1OCC(=O)N(CC)CC(=O)NCc1ccc(F)cc1 | -3%
COc1cc(S(=O)(=O)NC2CCCC2)ccc1-n1cnnn1 | -0.2%
CCC(C)(C(=O)NC1CCCC1)N(C(=O)c1cnccn1)c1ccccc1 (stereo not given) | -12.3%
COc1ccc(N2CCN(S(=O)(=O)CCNC(=O)COc3ccccc3OC)CC2)cc1 | -4.1%
CCCCN(Cc1cc2cc(OC)ccc2[nH]c1=O)C(=O)c1ccccn1 | 40.3%
O=C(CSc1nc2ccc([N+](=O)[O-])cc2s1)c1ccc2ccccc2c1 | 57.8% (active)
Cn1c(=O)c2c([nH]c(OCc3ccc(Cl)cc3Cl)[n+]2Cc2ccc(F)cc2)n(C)c1=O | 6.8%
Cc1ccc(O)c(N=Nc2ccc(S(=O)(=O)N3CCCC3)cc2)c1 | -0.2%

SMILES | activation
Clc1ccccc1CSc1nnc(-c2ccccn2)n1Cc1ccco1 | 31.6%
O=C(Cc1ccccc1)c1c[nH]c(C(=O)NCCCn2ccnc2)c1 | 1.2%
Cc1ccc(O)c(C(=O)c2cnn(C(=O)COc3ccc(Cl)cc3)c2)c1 | 0.1%
Cc1cc(C)cc(C(=O)NCC(=O)OCC(=O)N2CCN(S(=O)(=O)c3ccc4ccccc4c3)CC2)c1 | -0.4%
COCC(=O)N(Cc1cc2ccccc2[nH]c1=O)c1ccc(OC)cc1 | 9.6%
Cc1ccc(C)c2[nH]c(=O)c(CN(Cc3ccc4c(c3)OCO4)Cc3nnnn3Cc3ccco3)cc12 | 10.8%
Cc1cc(N/C(=N/S(=O)(=O)c2cc(F)ccc2F)c2ccccc2)n(-c2ccccc2)n1 | -1.3%
CCN(CC)S(=O)(=O)c1ccc(-c2nnc(SCC(=O)c3ccc(OC)cc3)o2)cc1 | 3.1%
COc1ccc(OCC(=O)NNC(=O)C2CCCO2)cc1 (stereo not given) | 8.8%
CCC1(c2ccc(F)cc2)NC(=O)N(CC(=O)Nc2ccccc2Cl)C1=O (stereo not given) | -0.1%
c1ccc(Cn2c(-c3cccs3)nc3nc4ccccc4nc32)cc1 | 65.7% (active)
COc1ccc(NC2=NCCCCC2)cc1 | -4.3%
CCOc1ccc(-n2nnc3c(=O)n(CC(=O)c4ccccc4)cnc32)cc1 | 52.9% (active)
Cc1ccccc1NC(=S)N(Cc1cccs1)C1CCCCC1 | -6.5%
COc1ccc(C(=O)CSc2nnc(-c3ccc(C)cc3)o2)cc1 | -0.9%
N#C/C(=C\c1ccc(-c2ccccc2Cl)o1)C(=O)Nc1nc2ccccc2s1 | -1.8%
Cc1cccc(C(C)C)c1NC(=O)c1ccc(COc2ccc3c(C)cc(=O)oc3c2)cc1 | 3.9%
O=C(CSc1nnc(-c2ccccn2)n1Cc1ccco1)c1ccc(Cl)cc1 | 81.9%
CNC(=O)/C(C#N)=C/c1ccc(-c2nc3ccccc3s2)o1 | 169% (active)
CN(C)/C=C/C(=O)c1cccc(C(F)(F)F)c1 | 2.5%
CCC(C)(C(=O)NC1CCCCC1)N(Cc1cccs1)C(=O)Cc1cccs1 (stereo not given) | 3.8%
O=C(c1ccc(=O)[nH]c1)N(Cc1ccco1)C1(C(=O)NC2CCCCC2)CCCCC1 | -2.7%
CC[n+]1c(-c2ccc(C)cc2)csc1Nc1c(C)n(C)n(-c2ccccc2)c1=O | -4.9%

SMILES | activation
CC(=O)Nc1nc(SCC(=O)NCC2CCCO2)[nH]c(=O)c1NC(=O)c1cccs1 (stereo not given) | -4.2%
Brc1ccc(CSc2nnc(-c3cnccn3)n2Cc2ccco2)cc1 | 41.3%
O=C(NCc1ccccc1)c1ccc(N2C(=O)C3CCCCC3C2=O)cc1 (stereo not given) | -2.4%
O=C(CCCCCBr)N1CCC(CC2CC(c3ccc(Cl)cc3)=NO2)(C(=O)NCC2CCCCC2)CC1 (stereo not given) | -0.1%
CCCCCCCCCCCCOC1OC(CO)C(O)C(O)C1NC(C)=O (stereo not given) | -0.9%
C(=C\c1ccccc1)/CSc1nnc(-c2cnccn2)n1Cc1ccco1 | 16.2%
CCC(C)(C(=O)NC1CCCC1)N(Cc1ccco1)C(=O)c1ccc2c(c1)OCO2 (stereo not given) | 10.3%
COc1ccc(C(=O)CSc2nnc(-c3ccc(S(=O)(=O)N4CCOCC4)cc3)o2)cc1 | 50.2% (active)
COc1ccccc1CN(Cc1cc2cc(C)ccc2[nH]c1=O)Cc1nnnn1Cc1ccco1 | -3.4%
Cc1ccc(S(=O)(=O)Nc2ccccc2C(=O)Nc2nc(-c3ccc(F)cc3)cs2)cc1 | 13%
CC(=O)Nc1ccc(NC(=O)c2ccc(COc3ccc4c(C)cc(=O)oc4c3)cc2)cc1 | 0.2%
COc1cc([N+](=O)[O-])ccc1NC(=O)Nc1ccc(C(=O)N2CCCC2)cc1 | -5.9%
CCOc1ccc(-n2c(=O)c3sccc3n(CC(=O)NCC3CCCO3)c2=O)cc1 (stereo not given) | -4.3%
Cc1cccc2cc(CN(Cc3cccs3)C3(c4nnnn4C4CCCC4)CCCC3)c(=O)[nH]c12 | 9.6%
CC(=O)N(Cc1ccco1)C1(C(=O)NC2CCCCC2)CCCCC1 | 2.1%
O=C(C(Cc1ccccc1)n1cccc1)N1CCN(c2ccccc2)CC1 (stereo not given) | -3.7%
O=C(c1cnccn1)N(Cc1ccco1)C1(C(=O)NC2CCCC2)CCCCC1 | -9%
O=C(NCC1CCCO1)C1CCCN(S(=O)(=O)c2ccc(Br)cc2)C1 (stereo not given) | 0.4%
CN(C)S(=O)(=O)c1ccc(NC(=O)N2CCN(c3ccccc3)CC2)cc1 | 22.3%
COc1ccc(OC)c(NC(=O)c2ccc(CSc3ncccn3)cc2)c1 | -7.7%
COc1ccc(S(=O)(=O)Nc2ccccc2C(=O)Nc2nc(-c3ccc(F)cc3)cs2)cc1OC | 15.1%
CCC(=O)Nc1c2c(nn1-c1cccc(Cl)c1)CS(=O)(=O)C2 | -8.6%
Cc1ccc(OC(C)c2nnc(N)s2)cc1Cl (stereo not given) | -0.5%

SMILES | activation
CC(=O)c1sc(N/N=C\c2ccc(Br)cc2)nc1C | 3.5%
CCCOC(=O)NC1C(NC(=O)OCCC)N(C)C(=O)N1C (stereo not given) | -2.1%
C(=C\c1ccccc1)/CSc1nnc(-c2ccccc2)n1Cc1ccco1 | 3.8%
COc1ccc(S(=O)(=O)N2CCCC(C(=O)NC3CCCC3)C2)cc1OC (stereo not given) | -2.8%
O=C(c1ccc(Cl)cc1)N(Cc1ccccc1F)N1C(=O)CCCC1=O | -0.9%
Cc1ccc2nc(C)c(C(=O)N/N=C/c3ccc(N4CCOCC4)cc3)cc2c1 | 3%
Cn1c(=O)c2c(nc(Oc3ccc4c(c3)OCO4)n2Cc2ccc(F)cc2)n(C)c1=O | 67.5% (active)
COC(=O)c1ccc(NC(=S)N(Cc2cccnc2)Cc2ccco2)cc1 | -0.8%
COC(=O)CN1C(=O)[C@H]2[C@@H](c3ccc(C)o3)N3C(=O)CN(CCO)C(=O)[C@@]3(Cc3ccccc3)[C@H]2C1=O | 5.5%
CCOC(=O)N1CCC(N(CCOC)C(=O)Nc2ccc(Cl)c(Cl)c2)CC1 | -4.1%
COC(=O)CSc1nnc(-c2ccccn2)n1Cc1ccco1 | -0.5%
Cc1cccc(C(=O)Nc2cccc(C(=O)N/N=C/c3ccc4c(c3)OCO4)c2)c1 | -5.3%
CCOc1ccccc1NC=C1C(=O)OC(C)(C)OC1=O | 4.4%
COc1ccc(-c2ccc(C#N)c(SCC(=O)Nc3sc4c(c3C#N)CCC4)n2)cc1 | -2.3%
CC(C)OCCCNC(=O)C(Cc1ccccc1)NS(=O)(=O)c1ccc2c(c1)CCC(=O)N2 (stereo not given) | 0.5%
O=C(NCc1cnc2ccccn12)C1CCC(=O)N(Cc2ccccc2F)C1 (stereo not given) | -0.5%
Cc1ccccc1NC(=S)N(Cc1cccs1)C1CCCC1 | 4.8%
Cc1ccc2[nH]c(=O)c(CN(C)C(=O)c3ccccn3)cc2c1 | -3.6%
CCOC(=O)CSc1nnc2n(Cc3ccccc3)c(=O)c3c4c(sc3n12)CCC4 | -9.3%
O=C(c1ccccc1Cl)N(Cc1ccc(Br)cc1)N1C(=O)CCCC1=O | -1%
O=C(c1cnccn1)N(Cc1cccs1)C1(C(=O)NC2CCCCC2)CCCCC1 | 64.7% (active)
